# Calls of active or inactive are those of the source. The calls were made as follows: active = hit-call score of the fitted dose curve at least 0.9, where 1 is the maximum; inactive = score below 0.9.
# Assay: CCTE_Simmons_MITO_basal_resp_rate: CCTE's HepG2 Seahorse XF Respirometric Screening Assay at Basal Respiratory State, Simmons Lab (AID 2284001)
# Details: actives raise or lower the signal
# Outline: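 HepG2 cells were given test chemicals at 7 concentrations, 125 nM to 100 uM final, and oxygen consumption rate was read every 6 min (3 min mix, 3 min measure) over 72 min. Basal-phase OCR was fitted bidirectionally against DMSO.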
row,SMILES,AC50
1,O=C(O)C1(c2ccc3c(c2)OC[C@H](Cc2ccc(-c4ccccc4)cc2)[C@H]3O)CCCC1,5.21 µM (active)
2,Oc1c(Cl)cc(Cl)cc1Cl,77 µM (active)
